MITF primary – inhibitors of human MITF; O75030; inhibition, % at 2.6 µM; hit rate 0.91% among 650,000; AlphaScreen MITF homodimerization, bead proximity signal; AID 1259374; in the data active means inhibition above about 50%;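 further: 0% = vehicle wells with protein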
Target sequence (O75030 whole entry, looked up): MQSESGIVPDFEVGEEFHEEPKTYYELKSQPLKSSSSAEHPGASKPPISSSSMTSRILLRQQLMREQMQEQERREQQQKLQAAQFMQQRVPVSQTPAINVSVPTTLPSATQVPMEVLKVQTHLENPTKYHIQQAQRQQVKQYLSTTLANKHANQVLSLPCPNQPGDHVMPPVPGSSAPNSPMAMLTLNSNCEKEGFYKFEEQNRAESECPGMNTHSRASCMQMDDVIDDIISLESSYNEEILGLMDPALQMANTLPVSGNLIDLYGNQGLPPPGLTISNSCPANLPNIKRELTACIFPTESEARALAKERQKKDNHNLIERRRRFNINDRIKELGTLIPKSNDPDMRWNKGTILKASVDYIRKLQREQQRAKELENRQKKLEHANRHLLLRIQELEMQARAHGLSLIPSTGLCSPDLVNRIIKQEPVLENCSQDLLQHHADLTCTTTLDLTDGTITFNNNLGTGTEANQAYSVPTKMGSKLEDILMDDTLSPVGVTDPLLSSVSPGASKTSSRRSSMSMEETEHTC
GPR151 ag – activates the human receptor GPR151 | PathHunter beta-arrestin GPR151 cells, luminescence | activation, % at 11.2 µM | hit rate 1% among 650,000; in the data active means activation above about 4.9%;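 further: 0% = median of compound wells and 100% = cells with positive control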
FBW7 act – human FBW7 E3 ligase activation, primary screen | AlphaScreen FBW7–phospho-cyclin E peptide binding, activator screen | normalized activity (activation), % at 26.1 µM | hit rate 0.13% among 650,000; in the data active means normalized activity above about 1.9%;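 further: purified mutant Fbw7 with reduced substrate affinity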
TEAD-YAP inh – TEAD-YAP interaction inhibition | AID 1259422 | hit rate 1.4% among 640,000 | inhibition, % at 9.12 µM | HEK-TIYL cells, TEAD-Gal4/YAP UAS-luciferase luminescence; in the data active means inhibition above about 32%;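 further: 0% = median of test compound wells and 100% = reference inhibitor wells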
GPR151 conf act – human GPR151 activation, confirmation screen; GPR151 PathHunter beta-arrestin cells, luminescence, 90 min; % of EA-reagent control over plate median; 6,700 tested, under 10 active; shares compounds with GPR151 ag; AID 1508609; activation, % at 11.2 µM;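 active means mean percent activation across replicates above the confirmation screen cutoff of 4.91%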
GPR119 ag – counter-screen for GPR151 activators: effect on human GPR119; activation, % at 11.2 µM; shares compounds with GPR151 ag; hit rate 0.3% among 6,700; AID 1508611; GPR119 PathHunter beta-arrestin cells, luminescence, 90 min; 0 = compound-well median, 100 = enzyme-acceptor control;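 active means mean percent activation in the counterscreen above 29.09%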;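 further: counterscreen on off-target GPR119 to flag nonselective hits from the GPR151 activator screen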
* = called active by the depositor; nt = not tested or not shown; ! = repeats disagree. An excerpt weighted towards active compounds, which were near 3.5% of everything screened.

SMILES	MITF primary	GPR151 ag	FBW7 act	TEAD-YAP inh	GPR151 conf act	GPR119 ag
O=C(N/N=C/c1ccc(F)cc1)C(=O)Nc1ccc(Cl)c(Cl)c1	4	2	1	-1	nt	nt
COc1ccc(CCNc2nc(Nc3ccc(C(F)(F)F)cc3)nc3nc[nH]c23)cc1	5	-1	0	9	nt	nt
O=C(NC(=O)c1ccccc1)Nc1ccc(Br)cc1	-10	6.1*	0	-20	-1	-11
COc1ccc(C(=O)Nc2ccc3oc(-c4cccnc4)nc3c2)cc1Cl	1	0	0	-14	nt	nt
CCCCN(CC)C(=O)/C=C/c1cc(OC)c(OC)c(OC)c1	-7	5.0*	0	-3	0	-6
Cc1ccc(N2C(=O)SC(Nc3ccc(F)cc3)C2=O)cc1 (stereo not drawn)	7	5.4*	0	-14	0	-9
COc1cc(OC)c(-c2nc(-c3cccc([N+](=O)[O-])c3)no2)cc1OC	-7	-1	0	-3	nt	nt
COc1ccc(/C=N\NC(=O)c2ccc([N+](=O)[O-])cc2)cc1Cl	18	6.5*	0	9	1	2
C[n+]1ccccc1/C=C1\Sc2ccccc2N1CCO	6	0	0	13	nt	nt
CCn1cnc2c(Nc3ccc(C)cc3C)ncnc21	9	-1	0	-58	nt	nt
CCOC(=O)/C=C/C(=O)Nc1sc(C)c(C)c1C(N)=O	15	0	0	11	nt	nt
Cn1c(=O)c(=O)n(C)c2cc(S(=O)(=O)N3CCc4ccccc43)ccc21	14	0	0	-3	nt	nt
CC(=O)NC(c1ccc(N(C)C)cc1)c1cc(Cl)c2cccnc2c1O (stereo not drawn)	32	0	0	30	nt	nt
CC(=O)C(Sc1nnc(Nc2ccc(C(C)C)cc2)s1)C(C)=O	9	6.0*	0	-33	0	-4
COc1ccc(/C=N/NC(=O)CNc2ccc3ccccc3c2)cc1OC	11	5.9*	0	-4	0	-3
Cc1ccc(NC(=O)Cc2cccs2)c(Br)c1	17	0	0	-15	nt	nt
Brc1c(OCc2nc(-c3cccnc3)no2)ccc2ccccc12	-7	7.1*	0	-10	1	9
COCCn1nnnc1CN1CCC(C(N)=O)CC1	-9	0	0	-2	nt	nt
Cc1cccc(Cc2c(C)nc3c(C(=O)N4CCCC4)cnn3c2C)c1	-1	2	0	-6	nt	nt
CC1CN2C(=O)Cc3c(S(=O)(=O)Nc4ccc(F)cc4)ccc(c32)S1 (stereo not drawn)	10	0	0	23	nt	nt
CCc1ccc2[nH]c(C)c(CN3CCC(C)CC3)c(=O)c2c1	-1	-1	0	10	nt	nt
O=C(/C=C/c1ccc([N+](=O)[O-])s1)Nc1ccc(Br)cc1	25	-1	0	-25	nt	nt
C=CCn1c(/N=C/c2ccc(OC)cc2)nc2ccccc21	6	5.0*	0	5	2	12
O=C1CCCN1CCn1cnc2c(NCCOc3ccccc3)nc(N3CCc4ccccc4C3)nc21	0	15*	0	10	2	-8
COc1ccc(S(=O)(=O)N(CC(=O)N2CCCC2)c2ccc(C)cc2)cc1	-1	12*	0	5	0	11
SMILES	MITF primary	GPR151 ag	FBW7 act	TEAD-YAP inh	GPR151 conf act	GPR119 ag
Cn1nc(C(=O)NCc2ccc(F)cc2)c2c1-c1ccccc1OC2	-6	12*	0	-10	1	-1
CCn1nc(C)c([C@@H]2C[C@H]3CN(C4Cc5ccccc5C4)C(=O)[C@]34CCCN24)c1C	3	-1	0	-3	nt	nt
NC(=O)C1(N2CCCCC2)CCN(C(=O)Nc2ccc(F)cc2F)CC1	3	5.9*	0	-3	1	5
CC(=NC1CC(C)(C)NC(C)(C)C1)c1c(C)[nH]n(-c2ccc([N+](=O)[O-])cc2)c1=O	0	6.3*	0	9	-1	-7
Cc1nc(C)n(-c2ccc(Nc3nccc(-c4cc(F)cc(N5CCCC5)c4)n3)cc2)n1	-3	0	0	1	nt	nt
C=CCOC(=O)C1C(c2cccc(Br)c2)c2c([nH][nH]c2=O)CC1(C)O (stereo not drawn)	-15	6.0*	0	-3	-1	-11
O=[N+]([O-])c1ccccc1S(=O)(=O)NCc1ccco1	14	7.1*	0	-23	0	13
Cc1nn(-c2ccc(Nc3ccc(NC(=O)c4cccc(F)c4)cc3)nn2)c(C)c1C	-13	7.6*	0	-22	3	15
Cc1cc(C)c2c(c1)/C(=N/Nc1ccc(S(N)(=O)=O)cc1[N+](=O)[O-])CCC2	-2	1	0	0	nt	nt
COc1ccc(-c2nn(-c3ccccc3C)cc2CN(C)CC(O)CO)cc1F (stereo not drawn)	-7	0	0	-14	nt	nt
Cc1ccc(N2C(=O)CC(NCCc3ccc(Cl)cc3)C2=O)cc1 (stereo not drawn)	1	6.4*	0	6	1	12
COc1ccc(CNC(=O)c2cc3c(=O)[nH]c4ccccc4c3n2C)c(OC)c1	12	6.4*	0	-5	-1	-11
COc1ccc(CN(C)CC(=O)Nc2ccc(C(N)=O)cc2)c(OC)c1OC	-5	5.0*	0	1	1	12
COc1cc(/C=N/O)cc(Cl)c1OS(=O)(=O)c1ccc(C)cc1	-7	4.9*	0	-15	-1	-15
CCCCCCCC(=O)N/N=C/c1ccccc1OC	-4	17*	0	6	-1	-8
COc1ccc(/C=N/NC(=O)CCC(=O)Nc2ccc(Cl)cc2C)cc1	12	5.3*	0	3	0	-1
COc1cc(-c2cnc3c(Nc4ccc5[nH]ccc5c4)nccn23)cc(OC)c1OC	8	-1	0	1	nt	nt
O=C(NC1CC1c1ccccc1)C12CC3CC(CC(C3)C1)C2 (stereo not drawn)	12	-1	1	-24	nt	nt
CC(=O)NNC(=Nc1cc(C)ccc1C)NNC(C)=O	9	0	0	-1	nt	nt
CSc1ccc(/C=N\NC(=O)CNc2ccc(C)cc2)cc1	6	5.8*	0	-3	0	-12
O=c1[nH]c(=O)c2sc3nc(-c4ccncc4)cc(C(F)(F)F)c3c2[nH]1	2	6.3*	0	2	1	2
Cc1ccc(NC(=O)c2ccc(N)cc2Cl)c(O)c1	2	-2	0	-50	nt	nt
COC(=O)CN1C(=O)S/C(=C/c2cccc([N+](=O)[O-])c2O)C1=O	14	5.3*	0	4	0	-12
COc1ccccc1/C=C1\N=C(c2ccc(OC)c(OC)c2)N(c2ccc(C)c(C)c2)C1=O	-7	0	0	-8	nt	nt
Nc1nc(NCc2ccccc2)cc(-c2csc3ccccc23)n1	8	0	0	2	nt	nt
CCCNC(=O)c1cccc(Nc2ccc(N3CCOCC3)cc2)n1	-2	1	0	3	nt	nt
Cc1cc(NCCN2CCOCC2)nc(Cl)n1	2	6.2*	0	-2	-1	-9
CC(=O)c1ccc(OCC(=O)Nc2ccccc2)cc1	10	5.8*	0	-39	-2	-16
CCN(CC)c1cc(NCCO)c([N+](=O)[O-])c2nonc12	16	5.9*	0	5	-1	-12

Screening results (PubChem)
